Source: PubChem
CtBP-E1A inh – qHTS Assay for Inhibitors of the CtBP/E1A Interaction; CtBP / adenovirus E1A interaction (AlphaScreen); AlphaScreen GST-E1A/His-CtBP binding, 1536-well; hits give low values; activity change, % (concentration not given with the values); actives 0.49% (n = 340,000); in the data active = activity change below about -65%; inconclusive = mostly about -30% to -63%; also: % is scaled to controls: 0 for no effect and ±100 for the full control effect
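In 5 uL wells, 23 nL compound meets equimolar GST-E1A and His-CtBP (5X stock 125 nM each) for 2 h, 37 °C. Beads (5X, 50 ug/mL) then 1 h, 37 °C, dark.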
RORg inh – qHTS for inhibitors of ROR gamma transcriptional activity. Nuclear receptor ROR-gamma (Mus musculus), P51450. AID 2551, 2010. Potency, µM (series often up to 53.6 µM), for inactives: at the highest dose activity change, negative = inhibition, hits mostly inhibitors. Drosophila S2 Gal4-RORgamma UAS-luciferase reporter, 20 h. actives 5.4% (n = 310,000); also: potency is read from the fitted curve at half-maximal effect; % is scaled to controls: 0 for no effect and ±100 for the full control effect; nearly all actives have a fitted effect of over 60% in size
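Stably transfected Drosophila Schneider cells are the test system, with ROR gamma fused to Gal4 and luciferase under UAS control; luminescence is read after 20 hr of 700 uM copper sulfate induction at ambient temperature.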
Six1-Eya2 blk – qHTS Assay for Inhibitors of the Six1/Eya2 Interaction. Homeobox protein SIX1 (Homo sapiens) + Protein phosphatase EYA2 (Homo sapiens), …. AlphaScreen GST-Six1/His-Eya2 binding, biochemical; hits give low values. activity change, % (concentration not given with the values). actives 0.56% (n = 360,000); in the data active = activity change below about -65%; inconclusive = mostly about -30% to -63%; also: % is scaled to controls: 0 for no effect and ±100 for the full control effect
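AlphaScreen luminescence read after one hour at 37 °C in darkness. Pin-transferred compounds met GST-Six1 and His-Eya2 protein (5X stock 250 nM/500 nM) plus glutathione donor and Ni-chelate acceptor beads (5X, 50 ug/mL).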
VP16 counter – VP16 counterscreen qHTS for inhibitors of ROR gamma transcriptional activity; actives 3.5% (n = 310,000); Potency, µM (doses to about 53.6 µM), without a hit: top-dose activity, negative = inhibition, usual class: inhibitors; AID 2546, 2010; Drosophila S2 Gal4-VP16 UAS-luciferase, luminescence, 20 h;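 also: Gal4-VP16 expression switched on by copper sulfate through the metallothionein promoter; potency is read from the fitted curve at half-maximal effect; % is scaled to controls: 0 for no effect and ±100 for the full control effect; nearly all actives have a fitted effect of over 50% in size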
CBFb RUNX1 block – qHTS Assay for Compounds Blocking the Interaction Between CBF-beta and RUNX1 for the Treatment of Acute Myeloid Leukemia; Runt-related transcription factor 1 (Homo sapiens) + Core-binding factor subunit beta …; AlphaScreen CBFb-His/RUNX1-biotin binding, biochemical; Potency, µM (top dose mostly 59.8 µM), without a hit: at the top dose activity, negative = inhibition, hits mostly inhibitors; 230,000 tested, under 10 active; AID 1477, 2009; also: % of control where 0% means no effect
Target sequence (Q01196 whole entry, looked up): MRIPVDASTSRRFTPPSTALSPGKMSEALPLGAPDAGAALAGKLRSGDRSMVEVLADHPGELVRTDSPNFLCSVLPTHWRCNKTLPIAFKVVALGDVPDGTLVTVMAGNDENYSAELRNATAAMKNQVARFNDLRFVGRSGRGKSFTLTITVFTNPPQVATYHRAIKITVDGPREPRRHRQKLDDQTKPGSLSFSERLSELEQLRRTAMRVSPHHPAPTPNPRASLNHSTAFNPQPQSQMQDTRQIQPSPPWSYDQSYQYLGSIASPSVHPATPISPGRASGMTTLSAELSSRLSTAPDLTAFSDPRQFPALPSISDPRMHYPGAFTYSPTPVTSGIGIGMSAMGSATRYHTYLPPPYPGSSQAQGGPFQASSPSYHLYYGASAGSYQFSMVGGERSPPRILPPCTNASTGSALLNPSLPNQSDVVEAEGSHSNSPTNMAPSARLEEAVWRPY
Target sequence (Q13951 whole entry, looked up): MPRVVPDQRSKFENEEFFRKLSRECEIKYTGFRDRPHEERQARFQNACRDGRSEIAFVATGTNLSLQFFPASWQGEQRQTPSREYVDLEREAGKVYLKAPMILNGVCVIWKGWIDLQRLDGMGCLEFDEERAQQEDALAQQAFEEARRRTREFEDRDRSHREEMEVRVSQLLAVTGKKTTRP
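Interaction loss through any mechanism counts as activity. Pre-formed complex of His-CBF-beta and biotin-RUNX1 (30 nM apiece) is incubated with compound 15 min, then with 50 ng nickel and 50 ng streptavidin beads for 90 min before AlphaScreen detection.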
MBNL1-CUG inh – qHTS Assay for Inhibitors of MBNL1-poly(CUG) RNA binding | TR-FRET MBNL1-His/biotin-(CUG)12 binding, 665/545 ratio | actives 0.036% (n = 280,000) | Muscleblind-like protein 1 (Homo sapiens), Q9NR56 | Potency, µM (top dose mostly 57.5 µM), for the others: at the top dose activity change, negative = inhibition, hits mostly inhibitors; active = well fitted inhibition curve with a large enough effect in the signal ratio, with a control signal flat, not every such curve was filed as active; inconclusive = small, poorly fitted or top-dose-only effect, or effect the other way, or a change in a side signal; inactive = no such curve, though single readings can be large or run the other way; the % refers to the signal ratio; also: potency is read from the fitted curve at half-maximal effect; % is scaled to controls: 0 for no effect and ±100 for the full control effect
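MBNL1-His + Biotin-(CUG)12, cpd titration 92 nM–58 uM; Tb anti-His Ab 0.055 ng/ul, SA-XL665 5 nM (final); 60 min RT; ratiometric 665/545 nm, Ex 340 nm; normalized to buffer and full-complex controls.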
* marks the source's active call; other numbers are inactive results; u = inconclusive; x = no result shown; [ ] = dose if it differs, or a comment. The list is not random: actives were taken first. Their share in the collection is about 5.5%. Unless noted, calls follow the shape of the dose curve; as a rule, active = well fitted curve in the direction sought with a large enough effect; inconclusive = small, poorly fitted or top-dose-only effect, or another doubt; inactive = no such curve, though single readings can be large; an effect the other way counts as inactive or inconclusive.

SMILES	CtBP-E1A inh	RORg inh	Six1-Eya2 blk	VP16 counter	CBFb RUNX1 block	MBNL1-CUG inh
CCOc1ccccc1-n1c(SCC(N)=O)nnc1-c1ccc(O)cc1	-90*	3%	-90*	3%	6%	-13%
CCc1nc2ccccc2n1CC1CC1(Cl)Cl (configuration not stated)	14	7.1µM*	0	-2%[10 µM]	1%	12%
O=C(Nc1cccnc1)c1cc2c(ccc3ccccc32)o1	-9	1.4µM*	4	u	4%	16%
O=C(NNC(=O)c1ccccn1)c1ccc(OC(F)F)cc1	-78*	x	-84*	x	x	x
Cc1ccn2c(C=O)c(-c3ccc(F)cc3)c(C=O)c2c1	9	33%	4	u	-10%	x
CC(C)c1ccc(/C=N/NC(=O)c2nnn(-c3nonc3N)c2CSC2=NCCS2)cc1	0	16µM*	-13	u	-17%	x
CC(=O)Oc1ccc(-n2c(=O)c3ccccc3c3ccccc3c2=O)cc1	-5	7%	-8	-4%	3%	-3%
CCCCCCCCN	x	0%	x	-7%	12%[21.7 µM]	x
COc1cccc(C(Nc2ccccc2)c2ccc3ccc(C)nc3c2O)c1 (configuration not stated)	-5	x	-25	x	x	x
CC(=O)Oc1ccc2c(=O)c(/C=N/c3cc(=O)[nH]c(=S)[nH]3)coc2c1	-4	-14%	-75*	6%	4%	x
O=C(Nc1nc2ccccc2[nH]1)C1CCC1	5	u	-15	u	6%	1%
Cc1cccc(S(=O)(=O)NC(=O)C2(C)CCN2C(=O)C/C=C/c2ccccc2)c1 (configuration not stated)	6	x	1	x	x	x
O=C(Nc1nnc(-c2ccncc2)o1)c1ccccc1F	3	u	-1	10µM*	x	4%
S=C1Cc2ccccc2C(c2ccc(Cl)cc2)N1 (configuration not stated)	-16	6.3µM*	-15	5.6µM*	x	-6%
COc1ccc(Cc2c(-c3ccc(F)cc3)nc3ccc(Cl)cn23)c(C)c1	-1	x	-6	x	x	x
CCS(=O)(=O)c1ccc(C=NNc2nc3ccccc3o2)cc1	10	x	-5	x	x	x
C/C(=N\NC(=S)NCCc1ccccc1)c1ccc(Cl)cc1Cl	0	1.8µM*	-12	6.3µM*	x	-3%
CCN1CN(CCc2ccccc2)CNC1=S	7	13µM*	0	u	5%	-5%
C#C[C@]1(O)CC[C@@H]2[C@H]3CCC4=CC(=O)CC[C@H]4[C@H]3C(=C)C[C@@]21CC	x	-14%	x	-14%	x	x
COCc1nnc(NC(=O)c2ccc(S(=O)(=O)N(CC(C)C)CC(C)C)cc2)o1	-11	0.63µM*	-7	2.5µM*	-7%	-6%
Cc1ccc(-c2nnn(C/C(N)=N/O)n2)cc1	x	2.8µM*	2	2.8µM*	-5%	-10%
O=C(NCc1ccco1)c1ccccc1NS(=O)(=O)c1ccc(Cl)s1	-1	37%	-1	3%	-7%	-3%
O=C(Nc1ccc2cn[nH]c2c1)c1c(Cl)cccc1Cl	12	30%	2	-2%	-3%	-2%
O=C(C=Cc1ccccc1)Nc1ccccc1	-5	x	1	x	x	x
C/C(=N\N=C(/N)SC1CC(=O)N(c2ccc(Cl)cc2)C1=O)c1cccs1 (configuration not stated)	-17	13µM*	0	u	-4%	7%
SMILES	CtBP-E1A inh	RORg inh	Six1-Eya2 blk	VP16 counter	CBFb RUNX1 block	MBNL1-CUG inh
COc1cccc(/C=C2\SC(=S)N(CCCC(=O)N3CCCCC3CCO)C2=O)c1 (configuration not stated)	x	3.5µM*	-14	2.8µM*	x	u
COc1ccc(OC)c(NC(=S)NCCSc2ccc(C)cc2)c1	-29	14µM*	-30	u	-20%	3%
COc1ccc(/C=N/n2c(C3CCCCC3)n[nH]c2=S)c(OC)c1	x	3.5µM*	-4	7.1µM*	x	0%
COC(=O)C1=C(C)N(C)C(=S)NC1c1c(OC)ccc2ccccc12 (configuration not stated)	0	7.9µM*	7	u	5%	u
COCCCN(C(=S)Nc1ccc(OC)cc1)C(C)c1ccncc1 (configuration not stated)	-5	-11%	-1	-2%	1%	1%
Cc1ccc(NC(=O)CCNS(=O)(=O)c2ccc(OC(F)(F)F)cc2)c(O)c1	2	14%	-5	-1%	x	-9%
COc1cccc(NC2=C(C#N)C(=O)NC(c3cccc(OC)c3O)S2)c1 (configuration not stated)	x	u	-4	-10%	-2%	2%
CC(C)C(=O)N1CCC1(C)C(=O)Nc1cccc(Oc2ccccc2)c1 (configuration not stated)	0	x	6	x	x	x
C=CCn1c(-c2cccn(Cc3ccccc3)c2=O)n[nH]c1=S	4	11µM*	-1	-29%	6%	-9%
O=C(CCC(=O)N1CCCC1)N1CCCC1	6	u	5	8%	x	2%
Cc1cc(F)ccc1NC(=O)CCc1c(C)nn(-c2ccc(N3CCCCC3)nn2)c1C	6	8.9µM*	-1	1%	x	13%
Cc1ccc(C)c2sc(NC(=O)c3nc4ccccc4s3)nc12	2	1µM*	1	1µM*	1%[2.36 µM]	-7%
C=CCN=c1scc(-c2ccc(F)cc2)n1/N=C/c1ccccn1	u	8.9µM*	u	11µM*	u	9%
O=C(Nc1nc2cc3c(cc2s1)OCCO3)C1=COCCO1	-8	1µM*	-2	2.2µM*	-3%	2%
Cc1cccc(-c2noc(-c3ccc(Cl)cc3[N+](=O)[O-])n2)c1	-21	2.5µM*	u	10µM*	3%	x
COc1ccc(C(CNC(=O)COc2cc(C)c(Cl)c(C)c2)N2CCCCC2)cc1 (configuration not stated)	0	u	-11	u	x	-2%
CCC(=O)N1CCCC(C(=O)NCc2ccc(C(C)C)cc2)CC1 (configuration not stated)	6	x	-3	x	x	x
Cn1c(O)c(/C=N/NC(=O)c2cc3ccccc3cc2O)c2ccccc21	4	7.9µM*	-1	u	x	9%
